In PubChem BioAssay AID521 (Sanford-Burnham Center for Chemical Genomics, 2006):
Among all 110,000 compounds or so, about 730 (0.66%) were called active. Cut-off read from the data, not from the text of the source: active = inhibition above about 50%; inconclusive = no clear call, values can overlap the other calls; inactive = below that. The entries come from a sample that favours actives as a whole.

The molecules below were run against Tyrosine-protein phosphatase non-receptor type 7 (Homo sapiens) (UniProt P35236) (assay: inhibitors of human HePTP phosphatase, primary screen, biochemical, absorbance, leukemia target (AID 521;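 note: plate controls were vehicle for no effect and reference inhibitor for full effect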)). Conditions: recombinant HePTP phosphatase activity, OD absorbance; at 20 µM; stronger effect = higher value.
Chain of Tyrosine-protein phosphatase non-receptor type 7 (Homo sapiens) (P35236 whole entry, looked up): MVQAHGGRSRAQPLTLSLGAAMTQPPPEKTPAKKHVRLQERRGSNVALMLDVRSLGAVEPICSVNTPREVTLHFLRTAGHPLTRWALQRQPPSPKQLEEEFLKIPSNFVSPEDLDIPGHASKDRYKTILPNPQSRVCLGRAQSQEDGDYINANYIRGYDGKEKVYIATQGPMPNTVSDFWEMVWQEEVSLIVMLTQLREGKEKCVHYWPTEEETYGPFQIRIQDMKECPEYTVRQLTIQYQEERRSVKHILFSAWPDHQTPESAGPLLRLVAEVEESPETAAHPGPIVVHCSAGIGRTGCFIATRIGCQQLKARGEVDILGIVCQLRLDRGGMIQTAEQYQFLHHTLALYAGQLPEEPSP

SMILES	inhibition
CCOc1cc(C=C2C(=O)NC(=O)NC2=O)cc(Br)c1OCCOc1ccccc1C	3.9% (inactive)
C=CCSc1nc2ccccc2c(=O)n1-c1ccccc1OC	11.5% (inactive)
CCOP(=O)(OCC)C(=C(Cl)Cl)C(C(=O)OC)C(=O)OC	11.5% (inactive)
COc1cccc(CN2CCN(C(=O)COc3ccccc3)CC2)c1OC	3.3% (inactive)
C=CCN1C(=O)/C(=C\c2cccn2-c2cccc([N+](=O)[O-])c2)C(=O)NC1=S	98.9% (active)
